Source: PubChem BioAssay (EPA / NIEHS)
Where “and” joins values, the source holds several entries; their conditions need not be identical. Equal entries are not always repeated. More than one record can exist for a structure, and the calls need not agree. Calls of active or inactive are those of the source. Rule for the calls: active = hit-call score of the fitted dose curve at least 0.9, where 1 is the maximum; inactive = score below 0.9.

read-out: Interferon-inducible T-cell alpha chemoattractant (ITAC), CXCL11 (gene 6373); assay: BSK_hDFCGF_ITAC: BioMAP Diversity Plus: hDFCGF Assay for Interferon-inducible T-cell alpha chemoattractant (ITAC) Biomarker Activity (AID 2284251); settings: primary human foreskin fibroblasts
Procedure, shortened: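 Chemical dosing of primary human foreskin fibroblast cultures preceded ELISA measurement of I-TAC at 24 h. Response was analysed in the positive direction using DMSO as baseline, while parallel SRB staining measured cytotoxicity.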

| SMILES | outcome | AC50 |
| --- | --- | --- |
| O=P(O)(O)CCC(F)(F)C(F)(F)C(F)(F)C(F)(F)C(F)(F)C(F)(F)F | inactive |  |
| O=S(=O)(O)C(F)(F)C(F)(F)C(F)(F)C(F)(F)C(F)(F)C(F)(F)C(F)(F)C(F)(F)C(F)(F)C(F)(F)F | inactive | 8.02 µM (active) |
| O=C(O)CCC(F)(F)C(F)(F)C(F)(F)C(F)(F)C(F)(F)F | inactive | 2.04 µM (active) |
| O=P(O)(O)CCC(F)(F)C(F)(F)C(F)(F)C(F)(F)C(F)(F)C(F)(F)C(F)(F)C(F)(F)F | inactive | 0.236 µM (active) |
| C=CC(=O)OCCC(F)(F)C(F)(F)C(F)(F)C(F)(F)C(F)(F)C(F)(F)C(F)(F)C(F)(F)F | inactive |  |
| CN(CCO)S(=O)(=O)C(F)(F)C(F)(F)C(F)(F)C(F)(F)C(F)(F)C(F)(F)C(F)(F)C(F)(F)F | inactive |  |
| OCC(F)(F)C(F)(F)C(F)(F)C(F)(F)C(F)(F)C(F)(F)C(F)(F)C(F)(F)C(F)(F)C(F)(F)C(F)(F)F | inactive |  |
| CN(Cc1cnc2nc(N)nc(N)c2n1)c1ccc(C(=O)N[C@@H](CCC(=O)O)C(=O)O)cc1 | inactive |  |
| O=C1NS(=O)(=O)c2ccccc21 | inactive |  |
| O=C(CC(=O)C(F)(F)C(F)(F)C(F)(F)F)c1cccs1 | inactive | 7.8 µM (active) |
| O=C(O)CCC(F)(F)C(F)(F)C(F)(F)C(F)(F)C(F)(F)C(F)(F)F | inactive |  |
| O=C(O)C(F)(F)OC(F)(F)C(F)(F)OC(F)(F)C(F)(F)OC(F)(F)C(F)(F)C(F)(F)C(F)(F)F |  | 11.1 µM (active) and 11.3 µM (active) |

read-out: Monocyte Chemoattractant Protein-1 (MCP1), CCL2 (gene 6347); assay: BSK_IMphg_MCP1: BioMAP Diversity Plus: IMphg Assay for Monocyte Chemoattractant Protein-1 (MCP1) Biomarker Activity (AID 2284253); settings: primary human endothelial cells with macrophages
Procedure, shortened: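 ELISA readout of MCP-1 at 24 hours in IMphg co-cultures of venular endothelial cells and macrophages, normalised to DMSO; parallel cultures stained with sulforhodamine B for overt cytotoxicity.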

| SMILES | outcome | AC50 |
| --- | --- | --- |
| O=P(O)(O)CCC(F)(F)C(F)(F)C(F)(F)C(F)(F)C(F)(F)C(F)(F)F | inactive |  |
| O=S(=O)(O)C(F)(F)C(F)(F)C(F)(F)C(F)(F)C(F)(F)C(F)(F)C(F)(F)C(F)(F)C(F)(F)C(F)(F)F | inactive |  |
| O=C(O)CCC(F)(F)C(F)(F)C(F)(F)C(F)(F)C(F)(F)F | inactive |  |
| O=P(O)(O)CCC(F)(F)C(F)(F)C(F)(F)C(F)(F)C(F)(F)C(F)(F)C(F)(F)C(F)(F)F | inactive |  |
| C=CC(=O)OCCC(F)(F)C(F)(F)C(F)(F)C(F)(F)C(F)(F)C(F)(F)C(F)(F)C(F)(F)F | inactive |  |
| CN(CCO)S(=O)(=O)C(F)(F)C(F)(F)C(F)(F)C(F)(F)C(F)(F)C(F)(F)C(F)(F)C(F)(F)F | inactive |  |
| OCC(F)(F)C(F)(F)C(F)(F)C(F)(F)C(F)(F)C(F)(F)C(F)(F)C(F)(F)C(F)(F)C(F)(F)C(F)(F)F | inactive |  |
| CN(Cc1cnc2nc(N)nc(N)c2n1)c1ccc(C(=O)N[C@@H](CCC(=O)O)C(=O)O)cc1 | inactive |  |
| O=C(CC(=O)C(F)(F)C(F)(F)C(F)(F)F)c1cccs1 |  | 27.7 µM (active) and 25.5 µM (active) |
| O=C(O)CCC(F)(F)C(F)(F)C(F)(F)C(F)(F)C(F)(F)C(F)(F)F | inactive |  |
| O=C(O)C(F)(F)OC(F)(F)C(F)(F)OC(F)(F)C(F)(F)OC(F)(F)C(F)(F)C(F)(F)C(F)(F)F |  | 38.2 µM (active) and 24 µM (active) |

read-out: Interleukin-8 (IL8), CXCL8 (gene 3576); assay: BSK_KF3CT_IL8: BioMAP Diversity Plus: KF3CT Assay for Interleukin-8 (IL8) Biomarker Activity (AID 2284254); settings: primary human keratinocytes with fibroblasts
Procedure, shortened: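 Human primary keratinocyte plus foreskin fibroblast co-culture dosed with test chemicals; IL-8 measured by ELISA 24 h after dosing. Activity fitted in the positive direction relative to DMSO negative control.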

| SMILES | outcome | AC50 |
| --- | --- | --- |
| O=P(O)(O)CCC(F)(F)C(F)(F)C(F)(F)C(F)(F)C(F)(F)C(F)(F)F | inactive |  |
| O=S(=O)(O)C(F)(F)C(F)(F)C(F)(F)C(F)(F)C(F)(F)C(F)(F)C(F)(F)C(F)(F)C(F)(F)C(F)(F)F | inactive |  |
| O=C(O)CCC(F)(F)C(F)(F)C(F)(F)C(F)(F)C(F)(F)F | inactive |  |
| O=P(O)(O)CCC(F)(F)C(F)(F)C(F)(F)C(F)(F)C(F)(F)C(F)(F)C(F)(F)C(F)(F)F | inactive |  |
| C=CC(=O)OCCC(F)(F)C(F)(F)C(F)(F)C(F)(F)C(F)(F)C(F)(F)C(F)(F)C(F)(F)F | inactive | 16900 nM (active) |
| CN(CCO)S(=O)(=O)C(F)(F)C(F)(F)C(F)(F)C(F)(F)C(F)(F)C(F)(F)C(F)(F)C(F)(F)F | inactive | 1420 nM (active) |
| OCC(F)(F)C(F)(F)C(F)(F)C(F)(F)C(F)(F)C(F)(F)C(F)(F)C(F)(F)C(F)(F)C(F)(F)C(F)(F)F | inactive |  |
| CN(Cc1cnc2nc(N)nc(N)c2n1)c1ccc(C(=O)N[C@@H](CCC(=O)O)C(=O)O)cc1 | inactive |  |
| O=C1NS(=O)(=O)c2ccccc21 | inactive |  |
| O=C(CC(=O)C(F)(F)C(F)(F)C(F)(F)F)c1cccs1 | inactive |  |
| O=C(O)CCC(F)(F)C(F)(F)C(F)(F)C(F)(F)C(F)(F)C(F)(F)F | inactive |  |
| O=C(O)C(F)(F)OC(F)(F)C(F)(F)OC(F)(F)C(F)(F)OC(F)(F)C(F)(F)C(F)(F)C(F)(F)F | inactive |  |

read-out: Macrophage Inflammatory Protein-1 Alpha (MIP1a), CCL3 (gene 6348); assay: BSK_IMphg_MIP1a: BioMAP Diversity Plus: IMphg Assay for Macrophage Inflammatory Protein-1 Alpha (MIP1a) Biomarker Activity (AID 2284255); settings: primary human endothelial cells with macrophages
Procedure, shortened: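 MIP-1a protein levels were quantified by ELISA after 24 h treatment of human endothelial cell–macrophage co-cultures, compared with DMSO. Parallel cultures were fixed with TCA and stained with 0.1% SRB to gauge overt cytotoxicity.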

| SMILES | outcome | AC50 |
| --- | --- | --- |
| O=P(O)(O)CCC(F)(F)C(F)(F)C(F)(F)C(F)(F)C(F)(F)C(F)(F)F | inactive |  |
| O=S(=O)(O)C(F)(F)C(F)(F)C(F)(F)C(F)(F)C(F)(F)C(F)(F)C(F)(F)C(F)(F)C(F)(F)C(F)(F)F | inactive |  |
| O=C(O)CCC(F)(F)C(F)(F)C(F)(F)C(F)(F)C(F)(F)F | inactive | 835 nM (active) |
| O=P(O)(O)CCC(F)(F)C(F)(F)C(F)(F)C(F)(F)C(F)(F)C(F)(F)C(F)(F)C(F)(F)F | inactive |  |
| C=CC(=O)OCCC(F)(F)C(F)(F)C(F)(F)C(F)(F)C(F)(F)C(F)(F)C(F)(F)C(F)(F)F | inactive |  |
| CN(CCO)S(=O)(=O)C(F)(F)C(F)(F)C(F)(F)C(F)(F)C(F)(F)C(F)(F)C(F)(F)C(F)(F)F | inactive |  |
| OCC(F)(F)C(F)(F)C(F)(F)C(F)(F)C(F)(F)C(F)(F)C(F)(F)C(F)(F)C(F)(F)C(F)(F)C(F)(F)F | inactive |  |
| CN(Cc1cnc2nc(N)nc(N)c2n1)c1ccc(C(=O)N[C@@H](CCC(=O)O)C(=O)O)cc1 | inactive |  |
| O=C(CC(=O)C(F)(F)C(F)(F)C(F)(F)F)c1cccs1 |  | 52.5 µM (active) and 24.1 µM (active) |
| O=C(O)CCC(F)(F)C(F)(F)C(F)(F)C(F)(F)C(F)(F)C(F)(F)F | inactive | 7.18 µM (active) and 19.2 µM (active) |
| O=C(O)C(F)(F)OC(F)(F)C(F)(F)OC(F)(F)C(F)(F)OC(F)(F)C(F)(F)C(F)(F)C(F)(F)F |  | 36.5 µM (active) and 38.3 µM (active) |
